This note sets out measurements from PubChem BioAssay AID2501 (Southern Research Specialized Biocontainment Screening …, 2010).

About 1,200 (55%) of roughly 2,200 compounds were called active. No cut-off is given here; in the data, nearly all actives have IC50 up to about 92 µM. So high a share suggests a set chosen from earlier hits. Some of the results follow.

The assay in a line: counter assay for TAg ATPase ADP read-out – biochemical, ADP-Hunter, fluorescence, counter-screen (AID 2501).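 For inhibition: higher means more inhibition.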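 Note: purified T antigen ATPase.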 The conditions noted are these: series mostly up to 100 µM. A general note: The purpose of a counterscreen is to sort out artefacts and off-target activity.
For the compound `O=C1CCCC/C1=C\Nc1ccc(O)cc1`, the IC50 was 4.32 µM (active). For the compound `COc1ccc(OC)c(-c2c3cc(O)c(=O)cc-3oc3cc(O)c(O)cc23)c1`, the IC50 entry is “inactive”. As for `COC(=O)C1=C(O)/C(=C\c2ccc(CNS(=O)(=O)c3ccccc3)o2)N=C1C`, the IC50 result was “inactive”. For the compound `On1ccccc1=S`, the IC50 result was “inactive”. `Cc1ccc(S(=O)(=O)N2CCCOC2CNC(=O)C(=O)NCCc2c[nH]c3ccccc23)cc1` (stereo not given): the IC50 result was “inactive”. With `O=C(O)c1cc(Nc2cc(Cl)c3nonc3c2[N+](=O)[O-])ccc1O`, the IC50 result is “inactive”. On to `COc1cc(NC(=O)COc2ccccc2C)ccc1NC(=O)c1ccco1`, for which the IC50 result was “inactive”.

On to `COc1ccc(S(=O)(=O)N2CCC(NC(=O)c3ccccc3)CC2)cc1`, for which the IC50 entry was “inactive”. For `Cc1cnc(C(=O)Nc2ccc(S(=O)(=O)NCC(C)C)cc2)cn1` the value was “inactive”. As for `COc1cc(/C=N/N=C2/C(=O)Nc3ccccc32)cc(OC)c1O`, the figure is 5.67 µM (active); as for `N#Cc1c(-c2ccccc2)nc(SCC(=O)N2c3ccccc3Sc3ccccc32)[nH]c1=O`, “inactive”; as for `COc1ccc2nc3ccccc3nc2c1N`, 19.9 µM (active). As for `Cc1cccc(N=Nc2c(C)[nH]n(-c3ccccc3)c2=O)c1`, the IC50 entry was “inactive”. On to `COc1ccc(/C=C2\C(=O)ON=C2c2ccccc2)cc1`, for which the IC50 result was “inactive”.

Take `O=C(CN1CCN(S(=O)(=O)c2ccc(F)cc2)CC1)c1ccc(O)c(O)c1`: the IC50 is 7.5 µM (active).

Regarding `C/C(CC(=O)Nc1ccc2ccccc2c1)=N\NC(=O)c1ccc(O)c(O)c1`, the IC50 is 5.4 µM (active).

Turning to `C/C(CCc1ccccc1)=N\NC(=S)NCCc1ccccc1`, the IC50 entry was “inactive”. As for `CCOc1cc(/C=N/NC(=O)Nc2ccccc2)ccc1O`, the figure is 9.13 µM (active). In the case of `Cc1nonc1C(=O)N/N=C/c1ccc(O)c(O)c1`, the IC50 was 2.13 µM (active). As for `Cc1nn(CC(=O)Nc2ccc(N(C)C)cc2)c(C)c1[N+](=O)[O-]`, the figure is 5.17 µM (active); as for `COc1ccc(N=Cc2c[nH][nH]c2=O)cc1`, 9.97 µM (active); as for `Nc1ccc(Nc2ccccc2)c(S(=O)(=O)O)c1`, 4.02 µM (active). On to `CCn1c(SCc2ccc(C(=O)Nc3nccs3)cc2)nnc1-c1ccc(NC(C)=O)cc1`, for which the IC50 result was “inactive”. Consider `Oc1ccc(/C=N/Nc2ccc(Cl)nn2)cc1O`, for which the IC50 is 8.65 µM (active). Take `O=C(Nc1ccc2nc(-c3ccco3)c(-c3ccco3)nc2c1)NC1CC1`: the IC50 result is “inactive”. On to `Cc1cc(C)n(CCc2nc(-c3ccco3)cs2)n1`, for which the IC50 result was “inactive”.

Take `Cc1n[nH]c(=O)nc1Nc1ccc(O)cc1`: the IC50 is 2.48 µM (active). In the case of `CC(=O)c1sc2nsc(SCCN3CCOCC3)c2c1N`, the concentration for half-maximal inhibition (IC50) was 21.3 µM (active). `COc1cc(/C=C2\SC(c3ccc(C)cc3)=NC2=O)cc(OC)c1O`: the IC50 was 2.62 µM (active). For `Cc1ccc(C2=NC(=O)/C(=C/c3cc(O)c(O)c(Br)c3)S2)cc1` the value was 11 µM (active); for `COc1cc(/C=N/Nc2nc3ccccc3[nH]c2=O)ccc1O`, 8.65 µM (active). Regarding `Nc1c(O)cccc1C(=O)O`, the IC50 was 7.18 µM (active). Take `COc1cccc(CNC(=O)Cc2ccc(Br)cc2)c1`: the IC50 result was “inactive”.

Regarding `CCCOc1ccc(C(=O)N2CC3(CC(c4cccc(NC(=O)[C@@H]5CCC(=O)N5)c4)=NO3)C[C@H]2C(=O)NC2(C(N)=O)CC2)cc1` (stereo not given in full), the IC50 result was “inactive”.

For `O=[N+]([O-])c1cccnc1SCc1ccccc1`, the IC50 result is “inactive”. In the case of `O=c1cc(-c2ccc(O)c(O)c2)oc2cc(O)c(C3OC(CO)C(O)C(O)C3O)c(O)c12` (stereo not given), the IC50 is 5.59 µM (active).

Regarding `CCCC(=O)N=c1sc2c(OC)ccc(OC)c2n1C`, the IC50 result was “inactive”.

Turning to `N=C1/C(=C/c2ccc(Br)o2)C(=O)N=C2SC(CC(=O)N3CCCC3)=NN12`, the IC50 result is “inactive”. As for `CN1CCc2[nH]c3ccc(C(=O)NN)cc3c2C1`, the IC50 result was “inactive”. `CN=c1scc(C)n1/N=C/c1cc(Br)c(O)c(OC)c1`: the IC50 is 5.68 µM (active). For the compound `O=C(O)CC(C(=O)O)n1nc(-c2ccccc2)cc1-c1ccccc1` (stereo not given), the IC50 entry was “inactive”. `COc1ccc(C(=O)N2CCN(C(=O)C3COc4ccccc4O3)CC2)cc1` (stereo not given): the IC50 result was “inactive”. Turning to `Cc1occc1-c1nnc(SCC(=O)Nc2ccc(F)cc2)n1Cc1ccccc1`, the IC50 entry is “inactive”.

On to `CC(=O)N1c2c(cc(Br)cc2S(=O)(=O)N2CCCCC2)CC1C` (stereo not given), for which the IC50 entry is “inactive”. On to `c1ccc(-c2csc(NNC3=NCCCCC3)n2)cc1`, for which the IC50 is 13.6 µM (active). In the case of `Nc1ccc(Nc2nc3ccccc3[nH]2)cc1`, the IC50 was 6.24 µM (active).

Regarding `CCN(c1ccc(NC(=O)CN2C(=O)NC3(CCOc4ccccc43)C2=O)cc1)C(C)C` (stereo not given), the IC50 is 11.1 µM (active). With `FC(F)(F)c1ccc(Cl)c(-n2c(-c3cc(-c4ccco4)[nH]n3)n[nH]c2=S)c1`, the IC50 entry is “inactive”. As for `CCn1c(=O)n(CC)c2cc(N)ccc21`, the figure is 4.09 µM (active); as for `O=c1nc2s/c(=C\c3ccco3)c(=O)n2nc1Cc1ccc(F)cc1`, “inactive”. For `Cc1cccc(C)c1NC(=O)C(c1ccc([N+](=O)[O-])cc1)N(C)C(=O)c1ccccn1` (stereo not given) the value was “inactive”. With `COc1cc(/C=N/NC(=O)C(=O)NCC2CCCO2)ccc1O` (stereo not given), the IC50 is 4.13 µM (active). As for `COc1cc(/C=N\NC(=O)CNC(=O)c2cccc([N+](=O)[O-])c2)ccc1O`, the figure is 2.18 µM (active); as for `O=C(CSc1nc2ccccc2c(=O)[nH]1)c1ccc(O)c(O)c1`, 9.7 µM (active); as for `COc1ccc(CCNC(=O)c2cc(-c3ccc4c(c3)OCO4)on2)cc1OC`, “inactive”. As for `Nc1cnc(Nc2ccc(Br)cc2)nc1N`, the IC50 was 12.1 µM (active).

`O=C([C@H](Cc1ccccc1)NS(=O)(=O)c1ccc(Cl)cc1)N1CC[C@@]2(O)CCCC[C@H]2C1`: the IC50 is 18.9 µM (active).

As for `O=C(c1ccc(-c2ccccc2Cl)s1)N1CCOCC1`, the IC50 result was “inactive”. In the case of `CCOc1ccc(N2C(=O)CC(N3CCOCC3)C2=O)cc1` (stereo not given), the IC50 result is “inactive”.

As to `COC(=O)CN(c1ccccc1F)S(=O)(=O)c1ccccc1`, the IC50 result is “inactive”.

With `CC1=C(C)CS(=O)N(S(=O)(=O)c2ccccc2)C1` (stereo not given), the IC50 result is “inactive”.

For the compound `CN(C(=S)Nc1cccnc1)c1ccc(O)cc1`, the half-maximal inhibitory concentration (IC50) is 40.6 µM (active). For `COc1ccccc1Nc1nc(C)cs1`, the IC50 result was “inactive”. In the case of `Cn1c(SCC(=O)N/N=C/c2ccc(O)c(O)c2)nc2ccccc21`, the IC50 is 6.12 µM (active). Turning to `Cc1ccccc1-n1sc2cc(F)ccc2c1=O`, the IC50 was 49.1 µM (active). With `CCn1c2ccccc2c2cc(NC(=O)CSc3nnc(C4CC4)n3Cc3ccco3)ccc21`, the IC50 entry was “inactive”.

For `COc1ccc(-c2nc(O)c3cnccn23)cc1`, the IC50 was 6.67 µM (active). For `CCSc1nc2ccccc2n1CC(=O)OC` the value was “inactive”. Take `c1ccc(-c2ccc3c(c2)NCCN3)cc1`: the IC50 was 7.7 µM (active). Take `Nc1ccc2c(c1)-c1ccccc1S(=O)(=O)N2`: the IC50 is 2.89 µM (active). Turning to `Cc1ccc([C@@H]2[C@@H]3C(=O)N(c4ccccc4)C(=O)[C@@H]3[C@]3(C)C(=O)N(Cc4ccccn4)CC(=O)N23)o1`, the IC50 entry was “inactive”. For the compound `O=C(Cn1cnc2c(nnn2Cc2ccccc2)c1=O)Nc1ccc2c(c1)OCCO2`, the IC50 result is “inactive”. With `O=C(N/N=C/c1ccc(O)c(O)c1)c1cccc(S(=O)(=O)N2CCCC2)c1`, the IC50 was 4.88 µM (active). For `CCOC(=O)c1cc(NC(=O)c2cccnc2)ccn1`, the IC50 result is “inactive”. For `CC(=O)Nc1ccc(S(=O)(=O)Nc2nc3ccccc3nc2Nc2ccc(N)cc2)cc1`, the IC50 is 5.8 µM (active). Take `C[C@@H](NC(=O)/C(C#N)=C/c1ccc(O)c(O)c1)c1ccccc1`: the IC50 is 4.73 µM (active). Regarding `CCn1c(/C=C/c2ccc(O)c(O)c2)nc2ccccc2c1=O`, the half-inhibitory concentration (IC50) is 64.8 µM (active). Regarding `CN1C=CC=C/C1=C(\C#N)c1nc2ccccc2[nH]1`, the IC50 was 4.36 µM (active). Consider `CCOc1cc(/C=C2\N=C3CCCCCN3C2=O)ccc1O`, for which the IC50 is 5.66 µM (active). Turning to `N#C/C(C(=O)Nc1ccc(Cl)cc1)=C(/S)Nc1ccccc1`, the IC50 was 21.8 µM (active).

Take `COc1ccc(N2CSC3=C(C#N)C(c4cc(OC)ccc4OC)CC(=O)N3C2)c(OC)c1` (stereo not given): the IC50 is 9.09 µM (active). With `O=C(NN1C(=O)/C(=C/C=C/c2ccco2)SC1=S)c1ccccc1O`, the IC50 entry was “inactive”. Regarding `Cc1ccc(NC(=O)CN2C(=O)N/C(=C/c3cc(C)n(-c4cccc(C(=O)O)c4)c3C)C2=O)cc1`, the IC50 result was “inactive”.

As for `Cc1c(NC(=O)c2cnn3c2NC(c2ccccc2)CC3C(F)(F)F)c(=O)n(-c2ccccc2)n1C` (stereo not given), the IC50 entry was “inactive”. On to `CCCSc1nc(O)c(C(c2ccc(OC)c(O)c2)c2c(O)nc(SCCC)n(C)c2=O)c(=O)n1C`, for which the IC50 entry is “inactive”. As to `O=C(O)c1ccccc1C(=O)NC1=NN(c2ccccc2)CC1`, the IC50 was 12.1 µM (active).

Take `CCOC(=O)CN(C(=O)CSc1nnc2c(n1)[nH]c1ccccc12)c1ccccc1`: the IC50 entry was “inactive”. On to `Cc1c(CCO)c(=O)n(C)n1C(=O)c1ccc(Cl)cc1`, for which the IC50 result is “inactive”. On to `CN1CCc2cccc3c2C1Cc1ccc(O)c(O)c1-3` (stereo not given), for which the IC50 entry is “inactive”. Turning to `CNC(=O)c1ccc(-c2sc3nc(N4CCOCC4)c4c(c3c2N)CC(C)(C)OC4)o1`, the IC50 is 3.18 µM (active).

With `OC[C@H]1O[C@@H](Oc2cc(O)cc(/C=C/c3ccc(O)cc3)c2)[C@H](O)[C@@H](O)[C@@H]1O`, the IC50 was 7.7 µM (active).

Turning to `O=S(=O)(Nc1cc(Sc2cccc3cccnc23)c(O)c2ccccc12)c1ccc(F)cc1`, the IC50 result was “inactive”.

Turning to `C/C(CC(=O)Nc1ccc(N(C)C)cc1)=N\NC(=O)c1ccc([N+](=O)[O-])cc1Cl`, the IC50 is 6.47 µM (active). For the compound `Cc1c(NC(=O)COC(=O)COc2ccc(Nc3ccccc3)cc2)c(=O)n(-c2ccccc2)n1C`, the IC50 was 8.78 µM (active). For `O=c1[nH]c2cc3c(cc2cc1CN(Cc1cccnc1)Cc1nnnn1Cc1ccco1)OCCO3` the value was “inactive”.

Usually IC50 stands for the concentration at which inhibition is half-maximal.
